# Source: the supplement of paper PMC10127200
# Where a name gives a salt, the structure may show the parent alone.
# Assays:
# Assay in all cases: Euclidean distance of Cell Painting phenotypic profile (signed KS, 77 features) to DMSO centroid (dimensionless distance); 5 or 10 uM (library dependent); higher = stronger phenotypic change vs DMSO (phenoactivity)
# Conditions in all cases: 48 h
# 786-O = test system: 786-O
# In short: (§1)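 Harmony extracted 77 features from 20X confocal images (9 fields/well) of stained cells, scoring each as a signed Kolmogorov-Smirnov statistic against same-plate vehicle wells. The cells, five cancer lines and a healthy fibroblast line, had received library compounds for 48 h at 10 or 5 uM depending on library, with 0.1% DMSO final. Phenoactivity is the Euclidean distance from each plate-position-corrected, correlation-weighted, top-dose replicate-averaged profile to the median vehicle profile.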
# A549 = test system: A549
# In short: as §1
# DU145 = test system: DU145
# In short: as §1
# FB = test system: FB
# In short: as §1
# HEPG2 = test system: HEPG2
# In short: as §1
# OVCAR4 = test system: OVCAR4
# In short: as §1
Compound,Euclidean distance (786-O),Euclidean distance (A549),Euclidean distance (DU145),Euclidean distance (FB),Euclidean distance (HEPG2),Euclidean distance (OVCAR4)
NCCCCC(NC(=O)C1CCCN1C(=O)C1CSSCC(N)C(=O)NC(Cc2ccc(O)cc2)C(=O)NC(Cc2ccccc2)C(=O)NC(CCC(N)=O)C(=O)NC(CC(N)=O)C(=O)N1)C(=O)NCC(N)=O (stereo not given) [Lypressin Acetate],1.39,0.851,1.08,1.11,0.477,1.48
Cc1ccc(NS(=O)(=O)c2cccc(C#N)c2)c2[nH]cc(C#N)c12,1.84,2.34,1.67,1.89,2.04,2.09
CC[N+](CC)(CC)CCOc1cccc(OCC[N+](CC)(CC)CC)c1OCC[N+](CC)(CC)CC [Gallamine Triethiodide],0.82,0.878,1.08,1.22,1.06,1.04
OCCN1CCN(CCCN2c3ccccc3Sc3ccc(Cl)cc32)CC1 [Perphenazine],1.95,2.47,1.77,2.8,2.4,2.19
OC(CN1CCN(c2cccc(Cl)c2)CC1)C(c1ccccc1)c1ccccc1 (stereo not given),1.08,1.33,0.908,1.03,0.858,1.16
CNC(=O)c1cc(Oc2ccc3nc(N[C@@H]4CCCC[C@H]4O)sc3c2)ccn1,0.859,1.04,1.3,1.9,0.898,1.22
CCn1cc(C(=O)O)c(=O)c2cc(F)c(N3CCNC(C)C3)c(F)c21 (stereo not given) [Lomefloxacin HCl],0.907,0.839,0.681,0.822,0.796,0.657
O=C(O)CCCCCCCC(=O)O [Azelaic acid],0.8,1.26,0.798,0.728,0.834,0.801
O=C(O)CCC(=O)Nc1ccc(S(=O)(=O)Nc2nccs2)cc1 [Succinylsulfathiazole],0.988,0.655,0.789,1.1,1.01,2.02
O=C1[C@H](Cc2ccc(O)cc2)N2C(=O)CCN(C(=O)NCc3ccccc3)[C@H]2CN1Cc1cccc2ccccc12,2.87,2.53,1.39,3.88,1.43,2.09
COc1cc2c(Oc3ccc4[nH]c(C)cc4c3F)ncnc2cc1OCCCN1CCCC1 [Cediranib (AZD2171)],4.22,4.27,3.51,4.47,3.58,4.53
CO[C@@H]1[C@@H](O[C@@H]2O[C@H](C)[C@@H](O[C@H]3C[C@@](C)(O)[C@@H](OC(=O)CC(C)C)[C@H](C)O3)[C@H](N(C)C)[C@H]2O)[C@@H](CC=O)C[C@@H](C)[C@@H](O)/C=C/C=C/C[C@@H](C)OC(=O)C[C@H]1O [Kitasamycin],0.871,1.1,1.49,0.973,0.78,0.761
COc1cc(C(=O)O)ccc1NC(=O)[C@@H]1N[C@@H](CC(C)(C)C)[C@](C#N)(c2ccc(Cl)cc2F)[C@H]1c1cccc(Cl)c1F [Idasanutlin (RG-7388)],1.61,1.57,1.55,1.43,1.15,1.59
C[C@@H]1CCO[C@H]2Cn3cc(C(=O)NCc4ccc(F)cc4F)c(=O)c(O)c3C(=O)N12,1.38,1.81,1.15,1,1.37,1.79
COc1c(N2C[C@@H]3CCCN[C@@H]3C2)c(F)cc2c(=O)c(C(=O)O)cn(C3CC3)c12 [Moxifloxacin],1.32,0.519,0.919,1.06,0.804,0.918
O=C(O)C1(C(=O)O)CCC1.[NH2-].[NH2-].[Pt+2] [Carboplatin],2.76,1.98,2.65,2.23,2.58,2.66
O=C(O)c1ccccn1 [Picolinic acid (PCL 016)],0.642,0.409,2.15,0.847,0.761,0.799
O=c1ccn([C@@H]2O[C@H](COP(=O)(O)OP(=O)(O)OP(=O)(O)O)[C@@H](O)[C@H]2O)c(=O)[nH]1 [UTP. Trisodium Salt],1.15,0.718,0.761,0.666,1.23,0.979
Cc1cc(C)nc(NS(=O)(=O)c2ccc(NC(=S)NC(=O)COc3ccc(Br)cc3Cl)cc2)n1,0.465,0.727,0.713,0.857,2.1,0.759
COc1ccc(OC)c(C(O)CNC(=O)CN)c1 (stereo not given) [Midodrine],0.905,1.21,0.468,0.683,0.342,0.78
CCCCN1CCCCC1C(=O)Nc1c(C)cccc1C (stereo not given) [Bupivacaine HCl],1.38,0.594,1.45,0.904,0.991,1.15
CC(=C(CCO)SSCC1CCCO1)N(C=O)Cc1cnc(C)nc1N (stereo in doubt) [Fursultiamine],1.19,0.749,0.785,1.06,0.579,1.17
C[C@@H]1C[C@H]2[C@@H]3CCC4=CC(=O)C=C[C@]4(C)[C@@]3(F)[C@@H](O)C[C@]2(C)[C@@]1(O)C(=O)COP(=O)(O)O [Dexamethasone Sodium Phosphate],1.79,2.25,2.22,1.44,0.744,2.38

Compound,Euclidean distance (786-O),Euclidean distance (A549),Euclidean distance (DU145),Euclidean distance (FB),Euclidean distance (HEPG2),Euclidean distance (OVCAR4)
CC(C)[C@H]1CC[C@H](C(=O)N[C@H](Cc2ccccc2)C(=O)O)CC1 [Nateglinide],2.04,1.19,1.17,0.97,0.589,1.71
O=C([O-])c1ccccc1O.[Na+] [Sodium salicylate],0.657,0.529,0.888,0.714,0.709,0.92
Cc1cc(Nc2ncnc3ccc(-c4ccc(CNCCS(C)(=O)=O)o4)cc23)ccc1Oc1ccn2ncnc2c1 [HER2-Inhibitor-1],1.06,0.771,1.08,1.37,1.3,1.22
N#Cc1ccc(C2CCCc3cncn32)cc1 (stereo not given) [Fadrozole],1.22,0.722,0.93,1.38,0.631,0.866
COc1cc(OC)c2c(=O)[nH]c(-c3cc(C)c(OCCO)c(C)c3)nc2c1 [Apabetalone (RVX-208)],1.25,0.468,1.25,0.996,0.48,0.642
CN[C@H]1CC[C@@H](c2ccc(Cl)c(Cl)c2)c2ccccc21 [Sertraline HCl],2.46,2.13,1.74,2.83,4.1,2.02
COC(=O)C1=CO[C@@H](O)[C@@H]2C(CO)=CC[C@H]12 [Genipin],1.19,1.13,0.882,1.15,0.828,1.35
C[C@H]1c2cccc(O)c2C(=O)C2=C(O)[C@]3(O)C(=O)C(C(N)=O)=C(O)[C@@H](N(C)C)[C@@H]3[C@@H](O)[C@@H]21 [Doxycycline monohydrate],0.783,0.495,1.01,0.929,0.637,0.672
Cc1ccccc1OCC(O)CO (stereo not given) [Mephenesin],0.824,0.804,0.895,1.13,0.549,1.86
CCOC(=O)CCNc1cc(N2CCc3ccccc3CC2)nc(-c2ccccn2)n1,2,2.58,2.35,2.56,2.41,1.95
CCCc1nn(C)c2c(=O)[nH]c(-c3cc(S(=O)(=O)N4CCN(C)CC4)ccc3OCC)nc12 [Sildenafil],1.51,0.754,0.716,1.08,0.767,1.17
CC(=O)NS(=O)(=O)c1ccc(N)cc1 [Sulfacetamide sodium salt hydrate],1.2,0.692,0.872,1.61,0.38,1.53
CC(=O)O[C@H]1C[C@@]2(C)[C@@H](C[C@@H](O)[C@H]3[C@@]4(C)CC[C@@H](O)[C@@H](C)[C@@H]4CC[C@@]32C)/C1=C(\CCC=C(C)C)C(=O)O [Fusidate Sodium],1.27,0.59,1.88,1.32,0.533,1.2
COC[C@H](NC(=O)c1cnc(C)s1)C(=O)N[C@@H](COC)C(=O)N[C@@H](Cc1ccccc1)C(=O)[C@@]1(C)CO1 [Oprozomib (ONX 0912)],5.53,4.48,5.47,4.12,4.53,4.85
CC[C@@H](CO)NCCN[C@@H](CC)CO [Ethambutol 2HCl],1.58,0.663,1.06,0.73,0.465,1.38
CC(C)C[C@@H](C=O)NC(=O)[C@H](CC(C)C)NC(=O)[C@H](CC(C)C)NC(=O)OCc1ccccc1,3.8,3.23,3.14,3.41,3.64,4.07
COC(=O)N(C)c1c(N)nc(-c2nn(Cc3ccccc3F)c3ncccc23)nc1N [Riociguat (BAY 63-2521)],1.1,0.74,0.825,1.34,0.598,0.876
COc1ccc2cc1Oc1ccc(cc1)C[C@H]1c3c(cc4c(c3Oc3cc5c(cc3OC)CCN(C)[C@@H]5C2)OCO4)CCN1C [Cepharanthine],4.22,4.24,3.62,4.8,3.63,3.87
Nc1ccn([C@@H]2CS[C@H](CO)O2)c(=O)n1 [Lamivudine],0.725,0.508,0.589,1,1.07,0.623
COc1ccnc(C[S+]([O-])c2nc3cc(-n4cccc4)ccc3[nH]2)c1C (stereo not given) [Ilaprazole],1.22,1.57,1.17,1.23,0.928,1.27
C[C@H](Nc1ncnc2[nH]cnc12)c1cc2ccc(F)cc2nc1-c1ccccn1,0.651,0.745,1.41,1.61,1.01,1.19
CC(C)Cc1ccc(C(C)C(=O)O)cc1 (stereo not given) [Ibuprofen],0.948,0.452,0.996,0.827,0.86,0.689
